# Hits are enriched below; roughly 19% of the tested compounds scored in any of these assays.
# TDP1 cell CPT – growth inhibition of DT40 Tdp1-/-;hTDP1 cells with camptothecin (screen for TDP1 inhibitors) | chicken DT40 Tdp1-/-;hTDP1 cells + 20 nM CPT, ATP luminescence, 48 h | Potency, µM (highest dose often 46.2 µM), hits mostly inhibitors | actives 12% (n = 420,000) | AID 686979; further: nearly all actives have a fitted effect of over 55% in size
#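 Chicken DT40 Tdp1-/- cells stably complemented with human TDP1 were seeded at 400 cells/well in medium containing 20 nM camptothecin, exposed to pin-transferred compounds, and grown at 37 °C for at least 48 hr. Viability was read as ATP luminescence.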
# ELG1 repair inh – inhibitors of ELG1-dependent DNA repair in HEK293T cells; AID 504467; actives 2.3% (n = 330,000); Potency, µM (top dose mostly 46.1 µM), most hits filed as inhibitors; HEK293T ELG1-luciferase reporter, luminescence, 16 h; DNA damage induced by 5-fluorouridine; further: nearly all actives have a fitted effect of over 55% in size
#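 Overnight (16 hr) co-exposure of 2,000 cells/well to 5-fluorouridine and compound at 37 °C preceded detection. Luciferase was quantified via ONE-Glo luminescence; loss of signal denotes inhibition.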
# HT1080NT lethal – kills 2HG-producing HT-1080-NT fibrosarcoma cells; HT-1080-NT fibrosarcoma viability, CellTiter-Glo ATP luminescence, 48 h; Potency, µM (series often up to 46.1 µM), usual class: cytotoxic; actives 1.6% (n = 360,000);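 further: NT is the 2HG producing partner of a matched IDH1 knockdown line; nearly all actives have a fitted effect of over 55% in size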
#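 750 cells/well, RPMI + 5% FBS; 2 h settle, compound pin-transfer, 48 h at 37 degrees C. CellTiter-Glo 10 min RT, luminescence. Normalized to DMSO and media-only wells.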
# HT1080 IDH1KD tx – toxicity to HT-1080 IDH1 knockdown cells (counter line); HT-1080 IDH1 knockdown viability, ATP luminescence, 48 h; Potency, µM (series often up to 46.1 µM), actives largely listed as cytotoxic; actives 2% (n = 360,000)
#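 After a 2 h attachment period, IDH1KD HT-1080 cells took pin-transferred compound for 48 h at 37 °C; ATP-based luminescence after 10 min room-temperature reagent incubation reported viability.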
# DT40 TDP1 no CPT – qHTS for Inhibitors of human tyrosyl-DNA phosphodiesterase 1 (TDP1): qHTS in cells in absence of CPT | DT40 Tdp1-/- hTDP1 cells, no CPT, ATP luminescence, 48 h | actives 15% (n = 420,000) | Potency, µM (top dose mostly 46.2 µM), hits mostly inhibitors; further: nearly all actives have a fitted effect of over 55% in size
#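 Compound effects on proliferation are scored in DT40 Tdp1-/-;hTDP1 cells in the absence of CPT. ATP levels (CellTiter-Glo luminescence) are recorded after a ≥48 hr, 37 °C incubation.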
# IL1B secr inh – blocks inflammasome-driven IL-1 beta release. THP-1 LPS/ATP IL-1B secretion, AlphaLISA, 16 h; hits give low values. activity change, % at 57.5 µM. actives 4.7% (n = 360,000). AID 743279; in the data active means activity change below about -50%; inconclusive means mostly about -30% to -49%
#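 THP-1 cells pretreated 1 hr with compounds (up to 57.5 uM final), then stimulated with LPS (250 ng/mL final) plus ATP (1.25 mM final); secreted IL-1B measured by AlphaLISA after 16 hr, decreased signal indicating inhibition.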
# Hits are given with their value; . = inactive; ? = inconclusive; / = not tested or not shown; ! = not active in a repeat. Unless noted, the call rests on the fitted dose curve; in most records, active means well fitted curve in the direction sought with a large enough effect; inconclusive means small, poorly fitted or top-dose-only effect, or another doubt; inactive means no such curve, though single readings can be large; an effect the other way counts as inactive or inconclusive.
SMILES,TDP1 cell CPT,ELG1 repair inh,HT1080NT lethal,HT1080 IDH1KD tx,DT40 TDP1 no CPT,IL1B secr inh
CC(=O)Nc1cccc(-c2ccnc3c2CC(C(=O)NCc2cccnc2)O3)c1 (stereo not drawn),.,/,?,?,?,.
O=C(Nc1ccc2nc(SCC(=O)N3CCCc4ccccc43)sc2c1)c1cccc(Cl)c1,13µM,/,/,/,6.51µM,/
O=C(Nc1ccc(Cl)c(C(F)(F)F)c1)c1cc2nc(-c3ccc4c(c3)OCO4)cc(C(F)(F)F)n2n1,.,/,/,/,.,/
CSc1ccc(CCNC(=O)Cn2ncc3c(=O)oc4ccccc4c32)cc1,.,/,/,/,?,/
CN(C)c1cc(NC(=O)CNC(C)(C)C)c(O)c2c1C[C@H]1C[C@H]3[C@H](N(C)C)C(=O)C(C(N)=O)=C(O)[C@@]3(O)C(=O)C1=C2O,.,/,/,/,.,/
COc1ccccc1-c1noc2c1C(=O)N(Cc1cn(C3CCCC3)nn1)CC2,.,/,.,.,.,.
CCc1ccc(-c2cc(C)no2)cc1S(=O)(=O)NCc1ccc(OC)cc1,0.92µM,/,/,/,1.03µM,/
Cc1ccc(-n2nc(C)c3c(C)c(CCC(=O)NCc4ccco4)c(C)nc32)cc1,23µM,23µM,.,.,?,.
COc1ccc(C(=O)Nc2nc(-c3ccc([N+](=O)[O-])cc3)c(-c3ccccc3)s2)cc1,8.2µM,/,.,.,7.3µM,?
CCN(CC)C(=O)CSc1nnc2ccc3ccccc3n12,.,/,/,/,.,/
COc1ccc(CNC(=O)c2nc(SC(C)C)ncc2Cl)cc1,29µM,/,/,/,23µM,/
O=C1c2[nH]nc(-c3ccccc3O)c2C(c2cccc(Cl)c2)N1Cc1ccco1 (stereo not drawn),?,.,?,?,18µM,.
C[Si](C)(C)O[Si](C)(C)C,.,/,/,/,.,/
O=C(COc1ccc(-c2nnco2)cc1)N1CCOCC1,.,.,.,.,.,.
Cc1noc(C)c1S(=O)(=O)N1CCC(C(=O)N2CCN(c3cccc(C(F)(F)F)c3)CC2)CC1,5.2µM,/,/,/,3.3µM,/
CCC(=O)N1CCc2cc(S(=O)(=O)NC(Cc3ccccc3)C(=O)NCc3ccc(F)cc3)ccc21 (stereo not drawn),.,/,/,/,.,/
Cc1ccc(C)c(N(C(=O)c2ccco2)C(C(=O)NC2CCCC2)c2ccco2)c1 (stereo not drawn),.,.,.,.,.,.
O=C(CCNC(=O)c1ccccc1Cl)Nc1nc(-c2ccccc2Cl)cs1,?,?,.,.,18µM,.
CCc1ccc(C(=O)OCC(=O)c2c(N)n(CC(C)C)c(=O)n(C)c2=O)cc1,?,8.2µM,?,.,?,.
O=c1ccsc2ccccc12,.,/,.,.,.,.
COc1ccccc1CN1CCC2(CC1)CCN(S(=O)(=O)c1ccccc1)CC2,.,/,/,/,?,/
O=C(Nc1cccc(C(F)(F)F)c1)C(SCCO)c1ccccc1 (stereo not drawn),.,.,.,.,?,.
O=C1c2ccccc2C(=O)N1/N=C/c1ccc(O)c(O)c1,.,.,.,.,.,.
CCC(C)NC(=O)CSc1nc(-c2ccc(F)cc2)cc(C(F)(F)F)n1 (stereo not drawn),.,/,/,/,?,/
COC(=O)c1ccc(Cn2nc(-c3ccc(C)cc3)ccc2=O)cc1,16.4µM!,.,.,.,?,.
SMILES,TDP1 cell CPT,ELG1 repair inh,HT1080NT lethal,HT1080 IDH1KD tx,DT40 TDP1 no CPT,IL1B secr inh
CC(C)(C)[C@H]1COC(=O)[C@H](NC(=O)OCC2c3ccccc3-c3ccccc32)C/C=C\C[C@@H](CC(=O)N(CCO)Cc2ccccc2)C(=O)N1,9.2µM,10µM,?,.,23µM,.
O=c1oc2ccc(NS(=O)(=O)c3cccc4cccnc34)cc2s1,21µM,.,.,.,23µM,.
COc1ccc(CCN2C(=O)c3ccccc3C2c2nnnn2Cc2ccccc2)cc1OC (stereo not drawn),?,/,.,.,?,.
O=C(Nc1nnc(SCC(=O)N2CCCc3ccccc32)s1)c1cccc2ccccc12,?,.,.,.,.,.
CC(C)(C)OC(=O)[C@H](Cc1ccccc1)NC(=O)c1nc[nH]c1C(=O)N[C@@H](CCCCN)C(=O)OC(C)(C)C,?,.,.,.,16µM,.
COc1cccc(C2c3[nH]c4ccccc4c3C[C@H]3C(=O)N(c4ccccc4C(=O)NCCCN4CCOCC4)C(=O)N23)c1 (stereo partly drawn),11.6µM,?,?,.,13µM,.
CC1CCN(CC(=O)Nc2ccc(Cl)cc2[N+](=O)[O-])CC1,?,.,.,.,?,.
CC(C)n1nc(C(=O)NCc2ccc3c(c2)OCO3)c2ccccc2c1=O,16µM,.,.,.,21µM,.
COc1ccccc1Cc1c(-c2ccccc2)nc2ccc(Br)cn12,15µM,/,?,?,13µM,.
COc1cc(C2CC(=O)c3cnc(N4CCN(Cc5ccccc5)CC4)nc3C2)cc(OC)c1OC (stereo not drawn),7.3µM,3.3µM,.,.,7.3µM,.
O=C(COC(=O)c1ccccc1Cc1ccccc1)Nc1ccc(SC(F)F)cc1,?,?,.,.,?,-93
CC(C)[C@H](NC(=O)c1ccccc1)C(=O)OCC(=O)N1CCCc2ccccc21,.,.,.,.,.,.
Clc1ccc(-c2ccc(/C=N/Nc3cc(N4CCOCC4)nc(N4CCOCC4)n3)o2)cc1,.,5.8µM,?,?,16.4µM,?
Cc1ccc(NC(=O)C(Nc2cccc(C)c2)c2ccccc2)cc1 (stereo not drawn),?,.,.,.,18µM,.
O=C(O)c1cccnc1Sc1ccc(Br)cc1,?,.,.,.,.,.
COC(=O)c1[nH]c2c(c1C)C(=O)CC(c1cc(OC)c(OC)c(OC)c1)C2 (stereo not drawn),23µM,.,.,.,12µM,.
CCC(=O)Nc1ccccc1N1CCN(c2ccc(F)cc2)CC1,21µM,.,.,.,?,.
O=C(CN1C(=O)CC(c2ccccc2)S(=O)(=O)c2ccccc21)N1CCCCC1 (stereo not drawn),.,.,.,.,.,.
CC(C)(C)C(=O)Cn1c(=N)n(Cc2ccccc2Cl)c2ccccc21,26µM,.,.,.,26µM,.
O=C(c1cnc(N2CCN(c3ncccn3)CC2)c2ccccc12)N1CCN(c2ncccn2)CC1,15µM,?,.,.,15µM,-54
COc1cc(/C=C(\C#N)C(=O)N2CCOCC2)ccc1OCc1ccccc1,.,?,.,.,.,.
